# Where “and” joins values, the source holds several entries; their conditions need not be identical. Equal values may be shown once. Results filed as inconclusive are left out. A structure can be active in one record and inactive in another. Calls of active or inactive are those of the source. Unless noted, the rule behind the calls is not given here.
# How the values were obtained:
# [1] = target: ATP-dependent translocase ABCB1 (Homo sapiens) (UniProt P08183); assay: P-glycoprotein substrate transport blockade – cell-based (AID 377; in the data active = fluorescence slope change above about 50%); conditions: MDR1-expressing cells, fluorescent substrate accumulation slope; stronger effect = higher value; concentration not given here
# ATP-dependent translocase ABCB1 (Homo sapiens), sequence (P08183 whole entry, looked up): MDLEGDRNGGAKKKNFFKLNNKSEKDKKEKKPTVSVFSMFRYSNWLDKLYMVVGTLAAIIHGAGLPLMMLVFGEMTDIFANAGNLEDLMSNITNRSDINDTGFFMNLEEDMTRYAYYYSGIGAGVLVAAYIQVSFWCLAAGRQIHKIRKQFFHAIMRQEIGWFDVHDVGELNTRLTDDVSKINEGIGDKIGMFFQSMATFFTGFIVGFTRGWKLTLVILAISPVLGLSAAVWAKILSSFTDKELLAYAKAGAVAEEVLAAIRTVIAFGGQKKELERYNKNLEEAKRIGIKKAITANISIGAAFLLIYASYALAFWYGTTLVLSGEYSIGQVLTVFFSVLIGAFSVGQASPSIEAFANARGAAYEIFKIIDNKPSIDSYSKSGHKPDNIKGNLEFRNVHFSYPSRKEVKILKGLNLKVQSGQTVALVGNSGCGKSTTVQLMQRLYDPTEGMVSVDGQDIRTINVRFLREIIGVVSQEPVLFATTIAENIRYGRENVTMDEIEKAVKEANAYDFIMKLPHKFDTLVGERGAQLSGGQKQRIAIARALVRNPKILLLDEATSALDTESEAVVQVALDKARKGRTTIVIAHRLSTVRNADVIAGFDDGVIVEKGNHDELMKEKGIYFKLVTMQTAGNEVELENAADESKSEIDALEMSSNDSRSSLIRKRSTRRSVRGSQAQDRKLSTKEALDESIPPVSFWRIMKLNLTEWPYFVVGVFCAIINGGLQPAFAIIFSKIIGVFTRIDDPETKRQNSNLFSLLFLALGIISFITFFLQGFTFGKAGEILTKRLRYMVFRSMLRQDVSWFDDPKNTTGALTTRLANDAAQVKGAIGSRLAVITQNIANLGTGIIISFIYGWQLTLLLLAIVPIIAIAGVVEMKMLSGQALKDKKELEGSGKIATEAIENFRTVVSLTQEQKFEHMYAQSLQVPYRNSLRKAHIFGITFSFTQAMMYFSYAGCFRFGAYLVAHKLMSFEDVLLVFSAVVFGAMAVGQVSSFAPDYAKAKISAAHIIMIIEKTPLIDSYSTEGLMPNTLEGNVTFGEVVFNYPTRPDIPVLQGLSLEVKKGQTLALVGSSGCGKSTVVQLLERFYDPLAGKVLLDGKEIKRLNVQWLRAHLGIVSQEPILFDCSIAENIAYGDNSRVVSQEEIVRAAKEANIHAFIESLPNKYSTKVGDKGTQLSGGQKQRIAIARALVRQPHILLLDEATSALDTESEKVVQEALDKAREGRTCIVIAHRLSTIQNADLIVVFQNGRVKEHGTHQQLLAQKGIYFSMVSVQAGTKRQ
# [2] = GFP-Q80 aggregate reduction, neuronal-like cells, cell-based, NGF-treated PC12, GFPQ80 (AID 1614); conditions: PC12 NGF-treated GFP-polyQ80 inclusion reduction;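 note: lower means fewer inclusions and 0 means no inclusions at all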
# [3] = system: Aerobactin synthetase IucA (Klebsiella pneumoniae); assay: inhibition of K. pneumoniae IucA enzyme – biochemical, Tocris library, absorbance (AID 1345561); conditions: purified IucA enzyme assay, absorbance (OD) read-out; stronger effect = lower value;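 tested at 8 µM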;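 note: 100% = enzyme without compound and 0% = no enzyme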
# [4] = compounds altering circadian rhythm period length – cell-based, LOPAC library, luminescence reporter (AID 2774); conditions: circadian reporter cells, at 7 µM, actives lie on both sides;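 note: values are relative to mean of DMSO wells on each plate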
# [5] = system: Hepatitis C virus NS3 helicase; assay: blockers of NS3h binding to ssDNA – biochemical, fluorescence polarization, LOPAC1280 library, primary screen (AID 687035; in the data active = inhibition above about 37%); conditions: Purified HCV NS3 helicase, Cy5-dT15 ssDNA binding fluorescence polarization; stronger effect = higher value; concentration not given here
# [6] = compounds altering Cy5-DNA-NS3h complex signal – biochemical, LOPAC1280, artefact control for HCV NS3 helicase inhibitor project (AID 687037); conditions: Cy5-DNA-NS3h complex fluorescence interference counterscreen
# [7] = system: R275C/Slo1WT/beta2; assay: BK channel mutant inhibitors and activators – cell-based, U2OS BacMam, thallium flux, beta subunits, selectivity assay, profiling panel (AID 1259406;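 active = thallium flux through the channel raised or lowered by more than 3 SD from vehicle-only wells, actives on both sides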;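 note: initial slope of Thallos dye fluorescence rise after thallium is added; log ratio against the mean of 0.3% DMSO vehicle wells on the same plate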); conditions: U2OS BacMam BK variants, at 30 µM
# [8] = viability loss in pontine glioma line – cell-based, SU-DIPG-XIII, MIPE5.0, CellTiter-Glo, qHTS, dose response (AID 1347064; cut-off not given, nearly all actives have AC50 up to about 23 µM); conditions: CellTiter-Glo ATP luminescence
# [9] = growth inhibition of DIPG cells – cell-based, MIPE4.0 library, CellTiter-Glo luminescence, qHTS (AID 1347066; cut-off not given, nearly all actives have AC50 up to about 30 µM;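 note: cells exposed to compound for 48 hours before readout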); conditions: SU-DIPG-VI viability, CellTiter-Glo ATP luminescence
# [10] = JHH-DIPG-1 glioma cell viability, MIPE5.0 library, CellTiter-Glo luminescence, qHTS (AID 1347067; cut-off not given, nearly all actives have AC50 up to about 26 µM;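 note: cells exposed to compound for 48 hours before readout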); conditions: JHH-DIPG-1 glioma viability, CellTiter-Glo ATP luminescence
# [11] = growth inhibition of DIPG cells – cell-based, MIPE5.0 library, qHTS (AID 1347068; cut-off not given, nearly all actives have IC50 up to about 30 µM); conditions: SU-DIPG-XXV viability
# [12] = viability loss in pontine glioma line – cell-based, SU-DIPG-XIII, MIPE4.0, CellTiter-Glo, qHTS, dose response (AID 1347061; cut-off not given, nearly all actives have AC50 up to about 37 µM;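 note: cells exposed to compound for 48 hours before readout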); conditions: CellTiter-Glo ATP luminescence
# [13] = viability loss in pontine glioma line – cell-based, JHH-DIPG-1, MIPE4.0, CellTiter-Glo, qHTS, dose response (AID 1347062; cut-off not given, nearly all actives have AC50 up to about 27 µM); conditions: JHH-DIPG-1 viability, CellTiter-Glo ATP luminescence
# [14] = viability loss in pontine glioma line – cell-based, SU-DIPG-IV, MIPE4.0, CellTiter-Glo, qHTS, dose response (AID 1347063; cut-off not given, nearly all actives have AC50 up to about 30 µM;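 note: compound exposure lasted 48 hours before the viability readout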); conditions: CellTiter-Glo ATP luminescence
# [15] = viability loss in pontine glioma line – cell-based, SU-DIPG-XVII, MIPE5.0, CellTiter-Glo, qHTS, dose response (AID 1347060; cut-off not given, nearly all actives have AC50 up to about 26 µM;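 for AC50: cells exposed to compound for 48 hours before viability readout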); conditions: CellTiter-Glo ATP luminescence
# [16] = viability loss in pontine glioma line – cell-based, SU-DIPG-XXV, MIPE5.0, CellTiter-Glo, qHTS, dose response (AID 1347065; cut-off not given, nearly all actives have AC50 up to about 26 µM;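 note: cells exposed to compound for 48 hours before ATP readout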); conditions: CellTiter-Glo ATP luminescence
# [17] = growth inhibition, single agent or in combination, cell-based, chromothripsis tumors, cisplatin or BGB combos (AID 1671449; in the data active = inhibition above about 80%;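 note: cells exposed for 96 hours; 0% = vehicle DMSO and 100% = killing by high DMSO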); conditions: LFS_MB_P medulloblastoma cells
# [18] = growth inhibition, single agent and combos, cell-based, chromothripsis tumors, cisplatin or BGB combos (AID 1671450; in the data active = inhibition above about 80%;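 note: cells exposed to compound for four days; 0% = vehicle DMSO and 100% = cell killing by high DMSO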); conditions: HDN33 neuroblastoma cells, stronger effect = higher value
# [19] = growth inhibition, single agents and combos, ICB984, cell-based, cisplatin or BGB combos, synergistic combos for chromothripsis tumors (AID 1671451); conditions: ICB984 medulloblastoma cells, drug combinations, stronger effect = higher value;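 note: cells exposed for 96 hours before readout; 0% = vehicle DMSO and 100% = killing by high DMSO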
# [20] = growth inhibition, single agents and combos, HTB85, cell-based, BGB or cisplatin IC20 combos, synergistic combos for chromothripsis tumors (AID 1671453; in the data active = inhibition above about 80%;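 note: cells exposed for 96 hours before readout; 0% = vehicle DMSO and 100% = high DMSO killing control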); conditions: HTB85 osteosarcoma cells, drug combinations, stronger effect = higher value
smiles,measurement,setting,value
O=C1CN(/N=C/c2ccc([N+](=O)[O-])o2)C(=O)N1,fluorescence slope change,[1],98.9% (active)
same,inclusion score,[2],2
COc1ccccc1N1CCN(CCCCNC(=O)c2ccc(-c3ccc(C(C)=O)cc3)cc2)CC1,remaining activity,[3],111% (inactive)
CN/C(=C\[N+](=O)[O-])NCCSCc1ccc(CN(C)C)o1,fluorescence slope change,[1],105% (active)
same,inclusion score,[2],2
same,period change,[4],0.16 h (inactive)
same,inhibition,[5],-3% (inactive)
same,fluorescence ratio (interference),[6],0.9 (inactive)
same,log fold change Tl+ flux,[7],-0.015 (inactive)
COC(=O)C1=C(C)NC(C)=C(C(=O)OCCN(C)Cc2ccccc2)C1c1cccc([N+](=O)[O-])c1 (stereo unspecified),fluorescence slope change,[1],15.7% (inactive)
same,period change,[4],-0.09 h (inactive)
same,inhibition,[5],3% (inactive)
same,fluorescence ratio (interference),[6],1 (inactive)
same,log fold change Tl+ flux,[7],0.00258 (inactive)
COC(=O)C1=C(C)NC(C)=C(C(=O)OC)C1c1ccccc1[N+](=O)[O-],period change,[4],-0.175 h (inactive)
same,inhibition,[5],-1% (inactive)
same,fluorescence ratio (interference),[6],1 (inactive)
same,remaining activity,[3],121% (inactive)
CCN(CC)CCOc1ccc(Cc2ccccc2)cc1,remaining activity,[3],100% (inactive)
same,outcome,[8],inactive
same,outcome,[9],inactive
same,outcome,[10],inactive
same,outcome,[11],inactive
N=c1nc(N2CCCCC2)cc(N)n1O,inclusion score,[2],1
same,period change,[4],-0.045 h (inactive)
same,inhibition,[5],-4% (inactive)
same,fluorescence ratio (interference),[6],1 (inactive)
same,remaining activity,[3],109% (inactive)
same,outcome,[12],inactive
same,outcome,[13],inactive
same,outcome,[14],inactive
same,outcome,[9],inactive
same,log fold change Tl+ flux,[7],0.0414 (inactive)
CC(C)(C)NCC(O)c1ccc(O)c(CO)c1 (stereo unspecified),inclusion score,[2],2
same,period change,[4],-0.055 hour (inactive) and -0.15 hour (inactive)
same,inhibition,[5],0% (inactive)
same,fluorescence ratio (interference),[6],1 (inactive)
same,outcome,[15],inactive
same,outcome,[12],inactive
same,outcome,[13],inactive
same,outcome,[14],inactive
same,outcome,[8],inactive
same,outcome,[16],inactive
same,outcome,[9],inactive
same,outcome,[10],inactive
same,outcome,[11],inactive
CCCC(CCC)C(=O)O,inclusion score,[2],2
same,period change,[4],0.1 h (inactive)
same,inhibition,[5],0% (inactive)
same,fluorescence ratio (interference),[6],1 (inactive)
same,outcome,[15],inactive
same,outcome,[12],inactive
same,outcome,[16],inactive
same,outcome,[9],inactive
same,outcome,[10],inactive
same,outcome,[11],inactive
same,inhibition,"[17]; at 0.5 µM, stronger effect = higher value",-13.2% (inactive) and -3.77% (inactive)
same,inhibition,"[17]; measured here: combination with BGB IC20, at 0.005 µM",-6.05% and -4.21%
same,inhibition,"[17]; measured here: combination with BGB IC40, at 0.005 µM",-31.2% and 0.129%
same,inhibition,"[17]; measured here: combination with BGB IC40, at 0.05 µM",-32.2% and 12.9%
same,inhibition,"[17]; measured here: combination with cisplatin, at 0.5 µM, stronger effect = higher value",-39.1% and -9.89%
same,inhibition,"[17]; measured here: combination with cisplatin, at 5 µM, stronger effect = higher value",-24.7% and -24.2%
same,inhibition,"[18]; BGB combo, at 5 µM",-30.6% and 8.86%
same,inhibition,[18]; at 0.5 µM,-23.5% (inactive) and 13.8% (inactive)
same,inhibition,"[18]; cisplatin combo, at 5 µM",-2.31% and 15.6%
same,inhibition,"[18]; measured here: with BGB IC20 combination, at 0.5 µM",-33% and 14.7%
same,inhibition,"[18]; measured here: with cisplatin IC20 combination, at 0.5 µM",0.437% and 10.4%
same,inhibition,"[18]; single agent, at 5 µM",-20.1% and 11%
same,inhibition,"[19]; BGB IC20 combo, at 0.005 µM",-9.77% and 11.3%
same,inhibition,"[19]; BGB IC40 combo, at 0.005 µM",-20.4% and -26.6%
same,inhibition,"[19]; BGB IC40 combo, at 0.05 µM",-15.7% and -0.427%
same,inhibition,[19]; at 0.5 µM,-27.6% (inactive) and -12.8% (inactive)
same,inhibition,"[19]; cisplatin combo, at 0.05 µM",-18.9% and -4.04%
same,inhibition,"[19]; cisplatin combo, at 0.5 µM",-35.6% and -3.79%
same,inhibition,"[19]; cisplatin combo, at 5 µM",-25.9% and 4.77%
same,inhibition,"[19]; measured here: 5 uM single agent, at 5 µM",-29.5% and -2.64%
same,inhibition,[20]; at 0.5 µM,-8.02% (inactive) and 3.4% (inactive)
same,inhibition,"[20]; measured here: with BGB IC20, at 0.5 µM",-18.9% and -3.5%
same,inhibition,"[20]; measured here: with BGB IC20, at 5 µM",53.9% and 3.4%
same,inhibition,"[20]; measured here: with cisplatin IC20, at 0.5 µM",-4.12% and 2.48%
same,inhibition,"[20]; measured here: with cisplatin IC20, at 5 µM",-47.8% and -2.5%
same,inhibition,"[20]; single agent, at 5 µM",-17.1% and 13.4%
same,log fold change Tl+ flux,[7],-0.0422 (inactive)
CN1[C@@H]2CC(OC(=O)[C@H](CO)c3ccccc3)C[C@H]1[C@@H]1O[C@@H]12 (stereo partly specified),remaining activity,[3],104% (inactive)
CC(C)(C(=O)O)c1ccc(C(O)CCCN2CCC(C(O)(c3ccccc3)c3ccccc3)CC2)cc1 (stereo unspecified),period change,[4],0.08 h (inactive)
same,inhibition,[5],-1% (inactive)
same,fluorescence ratio (interference),[6],1.1 (inactive)
same,remaining activity,[3],89.1% (inactive)
same,log fold change Tl+ flux,[7],0.0197 (inactive)
O=C(O)COCCN1CCN(C(c2ccccc2)c2ccc(Cl)cc2)CC1 (stereo unspecified),fluorescence slope change,[1],28.7% (inactive)
same,inhibition,[5],-1% (inactive)
same,fluorescence ratio (interference),[6],1 (inactive)
same,remaining activity,[3],109% (inactive)
same,outcome,[12],inactive
same,outcome,[13],inactive
same,outcome,[14],inactive
same,outcome,[9],inactive
same,log fold change Tl+ flux,[7],-0.0639 (inactive)
C[N+]1(C)CCC(OC(=O)C(O)(c2ccccc2)C2CCCC2)C1 (stereo unspecified),log fold change Tl+ flux,[7],0.0815 (active) and 0.0504 (inactive)
Clc1ccccc1CN1CCc2sccc2C1,outcome,[15],inactive
same,outcome,[12],inactive
same,outcome,[13],inactive
same,outcome,[8],inactive
same,outcome,[16],inactive
same,outcome,[9],inactive
same,outcome,[10],inactive
same,outcome,[11],inactive
same,log fold change Tl+ flux,[7],0.00594 (inactive)
CC(C)n1c(/C=C/[C@@H](O)C[C@@H](O)CC(=O)O)c(-c2ccc(F)cc2)c2ccccc21,log fold change Tl+ flux,[7],0.0615 (inactive)
O=S(=O)(c1cccc2cnccc12)N1CCCNCC1,remaining activity,[3],109% (inactive)
same,outcome,[15],inactive
same,outcome,[12],inactive
same,outcome,[13],inactive
same,outcome,[8],inactive
same,outcome,[16],inactive
same,outcome,[9],inactive
same,outcome,[10],inactive
same,outcome,[11],inactive
NCCCC(O)(P(=O)(O)O)P(=O)(O)O,outcome,[15],inactive
same,outcome,[12],inactive
same,outcome,[13],inactive
same,outcome,[8],inactive
same,outcome,[16],inactive
same,outcome,[10],inactive
same,outcome,[11],inactive
O=C(NCC1CCCCN1)c1cc(OCC(F)(F)F)ccc1OCC(F)(F)F (stereo unspecified),period change,[4],0.075 h (inactive)
same,remaining activity,[3],117% (inactive)
same,outcome,[15],inactive
same,outcome,[12],inactive
same,outcome,[8],inactive
same,outcome,[16],inactive
same,outcome,[9],inactive
same,outcome,[10],inactive
same,outcome,[11],inactive
CC(C)(C)c1ccc(C(O)CCCN2CCC(C(O)(c3ccccc3)c3ccccc3)CC2)cc1 (stereo unspecified),fluorescence slope change,[1],182% (active)
same,period change,[4],0.22 h (inactive)
same,inhibition,[5],-3% (inactive)
same,fluorescence ratio (interference),[6],0.9 (inactive)
COc1ccc(-c2nc3ccc(C4=NNC(=O)CC4C)cc3[nH]2)cc1 (stereo unspecified),AC50,[15],16.6 µM (active)
same,outcome,[12],inactive
same,outcome,[13],inactive
same,outcome,[9],inactive
O=C(O)CCn1c2c(c3ccccc31)C[C@H](NS(=O)(=O)c1ccc(F)cc1)CC2,outcome,[15],inactive
same,outcome,[12],inactive
same,outcome,[13],inactive
same,outcome,[16],inactive
same,outcome,[9],inactive
same,outcome,[10],inactive
same,outcome,[11],inactive
Cc1ccc(/C(=C\CN2CCCC2)c2ccccn2)cc1,fluorescence slope change,[1],91.4% (active)
same,inclusion score,[2],2
same,period change,[4],0.045 h (inactive)
same,inhibition,[5],1% (inactive)
same,fluorescence ratio (interference),[6],1 (inactive)
same,remaining activity,[3],77.2% (inactive)
O=C(O)c1cn(C2CC2)c2cc(N3CCNCC3)c(F)cc2c1=O,fluorescence slope change,[1],54.5% (active)
same,inclusion score,[2],2
same,outcome,[15],inactive
same,outcome,[12],inactive
same,outcome,[13],inactive
same,outcome,[8],inactive
same,outcome,[16],inactive
same,outcome,[9],inactive
same,outcome,[10],inactive
same,outcome,[11],inactive
CC1(C)[C@H](C(=O)O)N2C(=O)C[C@H]2S1(=O)=O,outcome,[13],inactive
same,outcome,[14],inactive
same,outcome,[9],inactive
CC(C)c1c(C(=O)Nc2ccccc2)c(-c2ccccc2)c(-c2ccc(F)cc2)n1CC[C@@H](O)C[C@@H](O)CC(=O)O,outcome,[8],inactive
same,outcome,[11],inactive
CC(C)(C)CC(C)(C)c1ccc(OCCOCC[N+](C)(C)Cc2ccccc2)cc1,fluorescence slope change,[1],152% (active)
